Inconclusive results are not listed. Unmarked numbers belong to inactive results. The source made the active and inactive calls. Calls come from the whole dose curve.
Potency is the fitted concentration of half-maximal effect.

This assay can be described thus: Cell Viability - SK-N-SH (AID 435).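 Note: compound exposure lasted 40 h at 37 °C.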 To be noted: SK-N-SH neuroblastoma cell viability qHTS. From the text: NIH Chemical Genomics Center [NCGC]
NIH Molecular Libraries Screening Centers Network [MLSCN]
National Institutes of Environmental Health Sciences [NIEHS]
National Toxicology Program [NTP]
We have developed a 1536-well cell-based assay for quantitative high throughput screening (qHTS) against a number of cell lines to determine in vitro cytotoxicity of small molecules. This particular assay uses the SK-N-SH cell line which is derived from human neuroblastoma.
NCGC Assay Protocol Summary:
The CellTiter-Glo luminescent cell viability assay (Promega) is a homogeneous method to measure the number of viable cells in culture. The end point readout of this assay is based on quantitation of intracellular ATP, an indicator of metabolic activity, using the luciferase reaction. Luciferase catalyzes the oxidation of beetle Luciferin to oxyluciferin and light in the presence of ATP. The luminescent signal is proportional to amount of ATP present.
Using the CellTiter-Glo luminescent cell viability assay, the amount of cellular ATP was measured in the SK-N-SH cell line with complete culture medium following compound treatment for 40 hours. The assay was performed in opaque white Kalypsys 1536-well plates. In the screen, tamoxifen and doxorubicin were used as positive controls. Library compounds were measured for their ability to cause acute toxicity in the cell line, as reflected by a decrease in intracellular ATP levels, in a concentration-dependent manner. Data were normalized to the controls for basal activity (DMSO only) and 100% inhibition (100 uM tamoxifen). AC50 values were determined from concentration-response data modeled with the standard Hill equation.
qHTS protocol fo CellTiter Glo SK-N-SH cellular assay
[Step] [Parameter] [Value] [Description]
1. Reagent; 5 uL; 1500 SK-N-SH cells/well
2. Time; 5 hr; 37 °C incubation
4. Controls; 23 nL; Tamoxifen 0.34 uM to 100 uM & Doxorubicin 0.02 nM to 100 uM
5. Time; 40 hr; 37 °C incubation
6. Reagent; 5 uL; CellTiter Glo reagent
7. Time; 20 min; Room Temperature
8. Detection; Luminescence; Viewlux plate reader
Keywords: cell viability, cytotoxicity, SK-N-SH cell line, luminescence, NTPHTS, NTPHTS_NCGC, NIEHS, EPA, DSSTox, MLSMR, MLSCN, NIH Roadmap, qHTS, NCGC
Consider `C[C@]12CC[C@H]3[C@@H](CCC4=CC(=O)CC[C@@]43C)[C@@H]1CC[C@@H]2O`, for which the Potency is above 92 µM.

Turning to `CCN(CC)c1ccccc1`, the Potency is above 92 µM.

On to `CC(Cl)Cl`, for which the Potency was above 92 µM.

Turning to `C[C@H]1CCCC(=O)CCC/C=C/c2cc(O)cc(O)c2C(=O)O1`, the Potency is 59.8 µM (active).

As to `OCC(Br)CBr` (stereo not given), the Potency was above 92 µM.

As to `ClC(Cl)=C(Cl)C(Cl)=C(Cl)Cl`, the Potency was above 92 µM.

Consider `O=NN(CCO)CCO`, for which the Potency was above 92 µM.

As for `COC1=CC(=O)OC(CCc2ccccc2)C1` (stereo not given), the Potency was above 92 µM.

Turning to `C=C(Cl)Cl`, the Potency was above 92 µM.

`BrCCBr`: the Potency was above 92 µM.

In the case of `Nc1ccc(Br)cc1`, the Potency is above 92 µM.

With `C[N+](C)(C)Cc1ccccc1`, the Potency is above 92 µM.

For `O=[N+]([O-])c1ccc(Cl)c(Cl)c1`, the Potency was above 92 µM.

`Cc1cccc([N+](=O)[O-])c1`: the Potency was above 92 µM.

For `Clc1nc(Cl)nc(Nc2ccccc2Cl)n1`, the Potency was above 92 µM.

In the case of `CC(=O)[O-].CC(=O)[O-].O.O.O.[Pb+2]`, the Potency is above 92 µM.

For the compound `[O-][Br+2]([O-])O`, the Potency was above 92 µM.

On to `CC(C)(C)OO`, for which the Potency was above 92 µM.

Take `C=CC1CC=CCC1` (stereo not given): the Potency was above 92 µM.

Turning to `COc1ccc(N)cc1`, the Potency is above 92 µM.

For the compound `C=C(C)C(=O)OCC1CO1` (stereo not given), the Potency is above 92 µM.

Take `Nc1c(Cl)c(Cl)nc(C(=O)O)c1Cl`: the Potency is above 92 µM.

Turning to `O=C(Cl)C(Cl)(Cl)Cl`, the Potency is above 92 µM.

On to `CCCSC(=O)Cl`, for which the Potency was above 92 µM.

As for `C1CCC2CCCCC2C1` (stereo not given), the Potency was above 92 µM.

Take `CCOc1ccc(N)cc1`: the Potency was above 92 µM.

As to `O=S1OCC2C(CO1)C1(Cl)C(Cl)=C(Cl)C2(Cl)C1(Cl)Cl` (stereo not given), the Potency is above 92 µM.

On to `C=CCOC(C)=O`, for which the Potency is above 92 µM.

As for `C=CC(N)=O`, the Potency is above 92 µM.

In the case of `C=CC(C)=O`, the Potency was above 92 µM.

With `CC(C)(C)OOC(C)(C)C`, the Potency was above 92 µM.

As for `O=C(O)COc1ccc(Cl)cc1Cl`, the Potency was above 92 µM.

Turning to `CC(C)(c1ccccc1)c1ccc(O)cc1`, the Potency was above 92 µM.

As for `CCOP(=S)(OCC)SCSC(C)(C)C`, the Potency was above 92 µM.

Turning to `ClC1=C(Cl)C2(Cl)C3C4CC(C5OC45)C3C1(Cl)C2(Cl)Cl` (stereo not given), the Potency is above 92 µM.

As to `O=[N+]([O-])c1cccc2ccccc12`, the Potency was above 92 µM.

For the compound `c1ccc(-c2ccccc2)cc1`, the Potency is above 92 µM.

For the compound `CCCOC(=O)c1ccccc1C(=O)OCCC`, the Potency is above 92 µM.

For `CCCCCCCC(=O)Cl`, the Potency was above 92 µM.

As to `Clc1nc(Cl)nc(Cl)n1`, the Potency was above 92 µM.

These data come from PubChem BioAssay (NCATS).
